# According to publication PMC7819943, “Rice protein-binding microarrays: a tool to detect cis-acting elements near promoter regions in rice”:
# Over roughly 68,000 sequences, “fluorescence intensity (a.u.)” has its median near 9,100; the highest 2% begin near 16,000. The entries come from a sample that favours the highest values as a whole.
# Target: OsWRKY34 (Oryza sativa, UniProt Q0JBA9 1-250)
# Assay: protein-binding microarray (RPBM); PBS, 2% BSA, 51.3 ng/ul salmon testes DNA, 50 uM zinc acetate, 200 nM TF, 25 C, 1 h; high values mean tight binding
# Details: protein: recombinant; tags: N-terminal polyhistidine and DsRed monomer fusion (pET32a); label: CyDye5-dUTP incorporated in the synthesized complementary strand; 3' TTTTT single-stranded linker to array surface; dsDNA, one strand shown
# Procedure, shortened: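 The binding signal is fluorescence intensity per array feature (arbitrary units). Readings came from an Axon 4000B scanner after a washed, 2% BSA-blocked, double-stranded custom Agilent array had been incubated for 1 h at 25 °C with 200 nM protein and 50 µM zinc acetate. The protein was a Ni–NTA-purified transcription factor fused N-terminally to polyhistidine and DsRed, expressed in E. coli BL21-CodonPlus.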
# Sequence of OsWRKY34 (Q0JBA9 entry or part of it): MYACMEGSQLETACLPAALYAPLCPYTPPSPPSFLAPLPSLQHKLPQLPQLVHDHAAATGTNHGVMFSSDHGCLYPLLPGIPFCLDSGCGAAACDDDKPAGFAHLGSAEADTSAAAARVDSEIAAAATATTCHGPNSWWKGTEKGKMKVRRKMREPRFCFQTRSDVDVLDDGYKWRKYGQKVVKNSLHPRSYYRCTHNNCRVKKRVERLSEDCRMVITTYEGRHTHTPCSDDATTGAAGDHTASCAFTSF
row,Sequence,binding signal
1,ACCACGGCAAGCCCCTCGCCGAGTCTCTCATCATCGTCGACGGAGTCACCTAGTGCAG,8830 fluorescence intensity (a.u.)
2,GTTGCAGGGTGGGGATTGTTAAATTTATTGTTTGGCTGGACGGAGTCACCTAGTGCAG,16600 fluorescence intensity (a.u.)
3,ACTGCTTTGTTCTATTTGATTATTTTTTTACTCATCAGATCGGAGTCACCTAGTGCAG,15900 fluorescence intensity (a.u.)
4,GCAGACAACTCCGTCGCTGTTACTTCCTCTATGCCAAAACCGGAGTCACCTAGTGCAG,9350 fluorescence intensity (a.u.)
5,GGGAGGGGTGCGGCGCGGTGGCGCTGGAGCGGAGGAGCGTCGGAGTCACCTAGTGCAG,9990 fluorescence intensity (a.u.)
6,TGCACTGGGCTCCCATCTGAATGTCCTTATGCCAACCTCCCGGAGTCACCTAGTGCAG,8520 fluorescence intensity (a.u.)
7,ACAGCCGCGTCGCCGCTTGTCCGCCTGCGCTCGTTCTCGCCGGAGTCACCTAGTGCAG,9640 fluorescence intensity (a.u.)
8,AGGTCAACAACCAGTGTCAAGATCTGACCATGCAATTAGCCGGAGTCACCTAGTGCAG,17600 fluorescence intensity (a.u.)
9,CTCCAACCTAACCCCTGCCTGCCTGCATCAACCATATATGCGGAGTCACCTAGTGCAG,8720 fluorescence intensity (a.u.)
10,TTTCTTGTTTTCTTCTCATTCTTCTTTTTTTTCTTTCTTCCGGAGTCACCTAGTGCAG,14700 fluorescence intensity (a.u.)
11,GATGGATGGGGTGGGGACTGGGGATGGATGGAGGCGGCGGCGGAGTCACCTAGTGCAG,21300 fluorescence intensity (a.u.)
12,CGTCATATTTGCACCGTTTGGGTAGGGTGGGGATGGGGTGCGGAGTCACCTAGTGCAG,18700 fluorescence intensity (a.u.)
13,CTTCTGTCATATCACCTTGCCGCTGCTTCTGATCATCTCCCGGAGTCACCTAGTGCAG,8670 fluorescence intensity (a.u.)
14,TGGGTTTTACGGTTTTACCCTCTCGGGCTTGAGGGGAGAGCGGAGTCACCTAGTGCAG,47600 fluorescence intensity (a.u.)
15,GAGGCGGGTGGGCGAGCTCCGGCGGCGGCGGGGTGGCCTTCGGAGTCACCTAGTGCAG,15800 fluorescence intensity (a.u.)
16,GGTAGGATTGTACTTTTTTTTTTTTTGGGACGGAGGGGTACGGAGTCACCTAGTGCAG,10100 fluorescence intensity (a.u.)
17,CGTCGAACGTCCACTACCATCCTCTTGTTAATCCCGCAAACGGAGTCACCTAGTGCAG,8060 fluorescence intensity (a.u.)
18,TGTCCACACTTCCCAACTCATTAAATAGTTTGTTTTTTGACGGAGTCACCTAGTGCAG,8320 fluorescence intensity (a.u.)
19,GTGGAGGCGCGGTGGGGTGGGGAAGGAGTGTGTTTCGTGTCGGAGTCACCTAGTGCAG,15500 fluorescence intensity (a.u.)
20,TTTAATATATAACACCGTTGACTTTTTATCAAACGTTTGACGGAGTCACCTAGTGCAG,23400 fluorescence intensity (a.u.)
21,TTCGCCGTGTTACTGTAGCTCAAATCTCTAGCTTCCCCAACGGAGTCACCTAGTGCAG,9240 fluorescence intensity (a.u.)
22,TGTTCTTTTTTTTTACACGCGTTTTTTTTACATTGTCGTTCGGAGTCACCTAGTGCAG,18400 fluorescence intensity (a.u.)
23,TCTCGATCTCCCCGCCTATTTATGCTCGTCTCGTCACCCGCGGAGTCACCTAGTGCAG,8140 fluorescence intensity (a.u.)
24,TTGAATTTTCAGTTTTCTTGTGCGTGTTTCCTTGTCATTTCGGAGTCACCTAGTGCAG,9140 fluorescence intensity (a.u.)

row,Sequence,binding signal
1,AGGGAATTTCCCGTTCTTGCGCTCCTGGATTTCTTGCCCACGGAGTCACCTAGTGCAG,9560 fluorescence intensity (a.u.)
2,CGTTCCTTGGTATTCTCCCTCGTGGTGTAAATGTACGTATCGGAGTCACCTAGTGCAG,9740 fluorescence intensity (a.u.)
3,CCACGATCACATTCACCTCCCATCCCACGACGTTGCTCTCCGGAGTCACCTAGTGCAG,8850 fluorescence intensity (a.u.)
4,ACTTCTACTCCTACTTCCCTGTGTGGCCCACAGCTAGATACGGAGTCACCTAGTGCAG,10300 fluorescence intensity (a.u.)
5,CTCATCCGATTCCTGCGTTTTTCCTGCGCTCCAATCAAACCGGAGTCACCTAGTGCAG,9990 fluorescence intensity (a.u.)
6,ATTACCCTAATCATCATTCATTCATGTATAGCTCATCCTACGGAGTCACCTAGTGCAG,8810 fluorescence intensity (a.u.)
7,ATATATATATATATATATATACATACATATACACACACACCGGAGTCACCTAGTGCAG,8050 fluorescence intensity (a.u.)
8,GCCTCGTCCACTCCACCACGCCGCCGAAAGCCGCAACTCTCGGAGTCACCTAGTGCAG,9580 fluorescence intensity (a.u.)
9,ACATTGTTCTCTCTTTTACGGCCTTTTTTTTTTCTGAATTCGGAGTCACCTAGTGCAG,17900 fluorescence intensity (a.u.)
10,CTTATCTCTCTCGTTTTCCACGCACACGTTTTTCAAACCGCGGAGTCACCTAGTGCAG,8940 fluorescence intensity (a.u.)
11,AACTAGGTCCCTCGGCGGTTTTGACTCCTGTTTTGTCCAACGGAGTCACCTAGTGCAG,12500 fluorescence intensity (a.u.)
12,GGGCTAGTGTTTTTATGGTGTGGTTGGGGATTCAGCTTGCCGGAGTCACCTAGTGCAG,11600 fluorescence intensity (a.u.)
13,CTTCAAACTTTTAATTTTTCCGTCACATCGAACTTTTCTACGGAGTCACCTAGTGCAG,9760 fluorescence intensity (a.u.)
14,GTGTGTTGGTTGTCACAGTACTGTGTGGTGGTGGTGGAAGCGGAGTCACCTAGTGCAG,9220 fluorescence intensity (a.u.)
15,ACGTCCAAATCACATTATATCAGTTCCTGTTTGTAACCGCCGGAGTCACCTAGTGCAG,8550 fluorescence intensity (a.u.)
16,AGTTTTGGGGTGAATTCAATTGAGGTTGCTACAGTTTAATCGGAGTCACCTAGTGCAG,8760 fluorescence intensity (a.u.)
17,TCGCCGTTCGCTGGTATATGCCGTTGTCTTGGAATCATCTCGGAGTCACCTAGTGCAG,11100 fluorescence intensity (a.u.)
18,TTTACAATGGTATCTATGTGTTGTTTTTGTGTGTGTGTGTCGGAGTCACCTAGTGCAG,10100 fluorescence intensity (a.u.)
19,CCATGGCGGGGTGTATTGTTGTTGTATTTGGGGTTCTGGTCGGAGTCACCTAGTGCAG,19200 fluorescence intensity (a.u.)
20,TCTCTTTTCTCATTTATTCACTTGCCACATCATTTTTCATCGGAGTCACCTAGTGCAG,8900 fluorescence intensity (a.u.)
21,GAGCGGGGCGGGGCTGCATTTGGCGTCGCGATGGACCTCACGGAGTCACCTAGTGCAG,12600 fluorescence intensity (a.u.)
22,ATAATATATAATCAAACAAAAAAATGGACTATAATCTCTCCGGAGTCACCTAGTGCAG,64400 fluorescence intensity (a.u.)
23,ATCGGTGTTGACCTCCATATGCTGATCAGGCCCCATTTCCCGGAGTCACCTAGTGCAG,8140 fluorescence intensity (a.u.)
24,GCCGATAGAGGCATGGGGTTTGTTCAGATTGATGTCATTTCGGAGTCACCTAGTGCAG,9370 fluorescence intensity (a.u.)
